Source: PubChem
This is a sample that favours compounds with a hit; in the whole collection about 2.3% have one here.
ALOX12 inh – blocks human arachidonate 12S-lipoxygenase; P18054; purified 12hLO, xylenol orange hydroperoxide absorbance; Potency, µM (doses to about 108 µM), for inactives: at the highest dose activity change, negative = inhibition, actives largely listed as inhibitors; 580,000 compounds, 1.1% hits; also: potency is read from the fitted curve at half-maximal effect; % is scaled to controls: 0 for no effect and ±100 for the full control effect
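Purified human 12hLO at 150 nM in 25 mM Hepes, 0.01% Triton X-100, pH 7.0, preincubated 15 min at room temperature with compound. Reaction started with 40 uM arachidonic acid, 30 min at room temperature. Hydroperoxide measured by Fe-xylenol orange, 573/405 nm absorbance ratio.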
GLS inh – inhibitors of human glutaminase (GLS). O94925. 410,000 compounds, 0.21% hits. Potency, µM (series often up to 45.5 µM), for the others: top-dose activity change, negative = inhibition, actives largely listed as inhibitors. GLS enzymatic activity, qHTS titration; also: potency is read from the fitted curve at half-maximal effect; % is scaled to controls: 0 for no effect and ±100 for the full control effect
Target sequence (O94925 whole entry, looked up): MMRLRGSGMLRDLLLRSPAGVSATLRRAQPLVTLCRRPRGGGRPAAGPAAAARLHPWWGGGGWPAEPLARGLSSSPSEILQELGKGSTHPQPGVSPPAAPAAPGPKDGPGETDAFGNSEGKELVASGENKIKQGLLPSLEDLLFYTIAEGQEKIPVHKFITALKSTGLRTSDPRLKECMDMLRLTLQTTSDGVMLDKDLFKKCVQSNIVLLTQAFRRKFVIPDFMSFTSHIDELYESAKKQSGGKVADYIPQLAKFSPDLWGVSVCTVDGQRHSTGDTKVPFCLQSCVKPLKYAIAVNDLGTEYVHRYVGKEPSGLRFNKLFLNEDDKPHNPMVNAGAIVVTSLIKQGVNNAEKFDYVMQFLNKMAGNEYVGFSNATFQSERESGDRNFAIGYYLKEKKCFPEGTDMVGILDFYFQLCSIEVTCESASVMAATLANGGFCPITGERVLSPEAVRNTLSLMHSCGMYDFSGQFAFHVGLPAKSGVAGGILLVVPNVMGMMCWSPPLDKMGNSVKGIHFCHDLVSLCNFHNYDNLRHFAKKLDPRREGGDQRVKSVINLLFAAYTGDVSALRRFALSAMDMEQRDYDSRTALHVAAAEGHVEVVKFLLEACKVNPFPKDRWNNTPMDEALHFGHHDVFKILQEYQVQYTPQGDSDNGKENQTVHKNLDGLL
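Human kidney-isoform GLS in 45 mM KH2PO4 pH 8.2, 0.02% Tween-20, with compound, started with 1mM L-Glutamine (added stock). Glutamate oxidase/HRP/Amplex red coupled fluorescence read at start and after 30 min at RT.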
PTHR1 agonist – activates the human parathyroid hormone receptor PTHR1. Q03431. HEK293 GP2 PTHR1 cells, GloSensor cAMP luminescence, 1 h. Potency, µM (top dose mostly 115 µM), without a hit: top-dose activation, usual class: activators. 410,000 compounds, 0.075% hits. AID 743266; also: potency is read from the fitted curve at half-maximal effect; nearly all actives have a fitted effect of over 55% in size
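HEK-293-derived GP2 cells expressing PTHR1 and a GloSensor cAMP reporter, 3,000/well, plated overnight, given luciferin plus IBMX (each 0.5 mM as added) for 1 h at 37 °C, then compound for 1 h at 37 °C. Luminescence was read after 15 min at room temperature.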
GLP1R inv ag – acts as inverse agonist at human GLP-1 receptor; HEK293 GLP-1R CRE-luciferase, luminescence, 24 h; GLP-1R form is constitutively active; AID 624417; Potency, µM (highest dose often 38.3 µM), for the others: at the top dose activity change, negative = inhibition, hits mostly inhibitors; 410,000 compounds, 1.6% hits; also: potency is read from the fitted curve at half-maximal effect; % is scaled to controls: 0 for no effect and ±100 for the full control effect; nearly all actives have a fitted effect of over 55% in size
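Luminescence readout: a drop in cAMP-driven luciferase signal flags inverse agonism at a constitutively active GLP-1R stably expressed in HEK293. Compound exposure lasted 24 hr at 37 deg C, 5% CO2.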
Glioma ERSR ind – inducers of ER stress response in human glioma cells; Potency, µM, inactives show at the top dose activation, most hits filed as activators; 420,000 compounds, 0.02% hits; AID 602332; U87-MG GRP78 promoter luciferase reporter, 16 h; also: potency is read from the fitted curve at half-maximal effect; series mostly up to about 76 µM; % of control where 0% means no effect; nearly all actives have a fitted effect of over 35% in size
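ERSR induction read as luciferase luminescence (Bright-Glo, 10 min at room temperature) in stably transfected human U87-MG glioma cells exposed to compounds for 16 h, using GRP78 as sensor.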
GLP-1R agonist – agonists of human GLP-1 receptor; 380,000 compounds, 0.007% hits; Potency, µM (series often up to 45.6 µM), for inactives: at the top dose activation, usual class: activators; P43220; HEK293 GLP-1R CRE-luciferase, luminescence, 4-6 h; cells express a hypersensitive GLP-1R form; also: potency is read from the fitted curve at half-maximal effect; % of control where 0% means no effect
GLS hit conf – confirmation of human glutaminase inhibitors | shares compounds with GLS inh | biochemical glutaminase enzyme inhibition assay | Potency, µM (titrated, usually from 46.1 µM), for inactives: top-dose activity change, negative = inhibition, hits mostly inhibitors | AID 624261 | 35 tested, under 10 active; calls by dose curve
GLS HRP counter – counter-screen for glutaminase inhibitors: HRP coupled enzyme inhibition | activity change, negative = inhibition, % at 46.1 µM | shares compounds with GLS inh | 35 tested, under 10 active | HRP/glutamate oxidase coupled Amplex Red fluorescence counterscreen
GLS HEK tox – reduces HEK-293 viability in glutaminase inhibitor counter-screen; shares compounds with GLS inh; HEK-293 viability, CellTiter-Glo luminescence, 24 h; AID 624264; 35 tested, under 10 active; activity change, negative = cytotoxicity, % at 46.1 µM
* marks the source's active call; other numbers are inactive results; i = inactive; ? = inconclusive; . = no result shown; ! = repeats disagree; [ ] = remark or other dose. Unless noted, calls follow the shape of the dose curve; as a rule, active = well fitted curve in the direction sought with a large enough effect; inconclusive = small, poorly fitted or top-dose-only effect, or another doubt; inactive = no such curve, though single readings can be large; an effect the other way counts as inactive or inconclusive.

SMILES	ALOX12 inh	GLS inh	PTHR1 agonist	GLP1R inv ag	Glioma ERSR ind	GLP-1R agonist	others
Oc1cccc(C2c3[nH]c4ccccc4c3CCN2Cc2ccc3c(c2)CCO3)c1 (stereo unspecified)	37%	-10%	i	2.8µM*	-14%	11%
CC(O)/C=C/c1cccc[n+]1C (stereo unspecified)	18µM*	-2%	0%[57.5 µM]	-8%	-8%	-1%
Cc1ccc(C(=O)N2CCC3(CC2)NC(=O)N(c2ccc(F)cc2)N3)s1	2µM*	.	.	.	.	.
O=C(O)/C=C/c1ccc(S(=O)(=O)Nc2ccc3[nH]c(=O)[nH]c3c2)cc1	-3%	?	-1%	7%	-2%	-2%	GLS hit conf=1%;GLS HRP counter=-18;GLS HEK tox=1
CCNc1ccc(Br)cc(C(=O)/C=C/c2ccc(Cl)cc2Cl)c1=O	7.1µM*	15%	-34%[57.5 µM]	?	0%	-2%
COc1ccc(NS(=O)(=O)c2ccc3c(c2)[C@H]2C=CC[C@H]2[C@@H](c2ccc(C(=O)O)cc2)N3)cc1	28µM*!	10µM*	-23%	-13%	-4%	-1%	GLS hit conf=3.3µM*;GLS HRP counter=4;GLS HEK tox=2
COC(=O)C1=C(C)NC(=O)/C1=C\c1cc(C)n(-c2ccccc2)c1C	?	5%	-10%	?	-1%	22%
NNC(=O)c1cc2ccccc2cc1NS(=O)(=O)c1ccccc1	1%	?	-9%	0%	-8%	-1%	GLS hit conf=-10%;GLS HRP counter=-23;GLS HEK tox=-9
COC(=O)C1=C(CN2CCc3ccccc32)NC(=O)NC1c1cc(C)ccc1C (stereo unspecified)	?	9%	-16%	8.9µM*	-4%	-12%
O=C(O)c1ccc(S(=O)(=O)Nc2ccc(O)c(Sc3nc4ccccc4s3)c2)cc1	?	?	6%	-6%	-1%	3%	GLS hit conf=?;GLS HRP counter=?;GLS HEK tox=2
Cc1cccc(SC2CCN(Cc3nc(CC4CC4)no3)CC2)c1	?	6%	-6%	-5%[0.307 µM]	-2%	0%
Cc1ccc(C)c(S(=O)(=O)Nc2ccc3oc(C)c(C(=O)O)c3c2)c1	4%	13µM*	i	0%	-2%	2%	GLS hit conf=?;GLS HRP counter=7;GLS HEK tox=-7
S=C(NCc1ccccc1)NNc1nc2ccccc2[nH]1	32µM*	-27%	i	?	-2%	5%
CCCCOc1ccc2c(C)c(CCC(C)C)c(=O)oc2c1	-3%	.	.	.	.	.
COc1ccc(NS(=O)(=O)c2cc(N)ccc2N2CCCC2)cc1	5%	?	-16%	-23%	-4%	-8%	GLS hit conf=-4%;GLS HRP counter=?;GLS HEK tox=-12
COc1ccc(-c2ccc(C)cc2)cc1C1C2C=CCCC2(C)C(=O)N1Cc1ccccc1 (stereo unspecified)	.	.	.	.	-4%	.
COc1ccc(C2(C(=O)NC3CCCc4c3[nH]c3ccccc43)CCOCC2)cc1 (stereo unspecified)	35µM*	.	.	.	.	.
COc1ccc(C(=O)CSc2nnc(CNc3ccc(C)cc3C)n2Cc2ccco2)cc1	-11%	-3%	-16%[57.5 µM]	0%	0%	-1%
COc1ccccc1N1CCN(C(=O)COCC(=O)NCCc2ccccc2)CC1	3%	.	.	.	.	.
O=C(c1ccc2c(c1)OCO2)N1CC2(Cc3ccccc3NC2=O)C1	-4%[6.33 µM]	.	.	.	.	.
COc1ccc(CCNC(=O)CC2Sc3ccccc3NC2=O)cc1 (stereo unspecified)	-22%	.	.	.	.	.
CC(C)NC(=O)CSc1nnc(-c2cc3c(s2)CCC(C(C)(C)C)C3)n1C (stereo unspecified)	19%	.	.	.	.	.
COc1cc(NC(=O)NCCN2CCN(c3ccc(Cl)cc3)CC2)ccc1C	5%	9%	-4%	?	0%	0%
COc1ccccc1Nc1nc(-c2cc(C)ccc2C)cs1	10µM*	.	.	.	.	.
COc1ccccc1N1CCN(Cc2ccc(OC)c(OC)c2OC)CC1	-19%	.	-2%	0%	-3%	1%
SMILES	ALOX12 inh	GLS inh	PTHR1 agonist	GLP1R inv ag	Glioma ERSR ind	GLP-1R agonist	others
Cc1ccc(-c2nnn(CC(=O)N3N=C(c4cccs4)CC3c3cccs3)n2)cc1 (stereo unspecified)	17%	.	.	.	.	.
CC1(Cc2ccc3c(c2)OCO3)C(=O)Nc2ccc(-c3cccc(C(F)(F)F)c3)cc21 (stereo unspecified)	-25%	3%	-15%	?	-14%	-24%
CC(C)(C)C(=O)NC(=S)NNC(=O)C(c1ccccc1)c1ccccc1	.	11%	-29%	?	22µM*	0%
O=C(c1ccc(Cl)cc1)C1CCN(Cc2ccccc2)CC1	?	-1%	i	?	-3%	-1%
CC1Sc2ccc(S(=O)(=O)N3CCC(C(=O)N4CCCC4)CC3)cc2NC1=O (stereo unspecified)	0%	.	.	.	.	.
O=C(NCC(c1ccco1)N1CCCCC1)c1ccc(COc2ccc(Cl)cc2)cc1 (stereo unspecified)	?	3%	-28%	2.8µM*	-1%	12%
Cc1ccccc1NC(=O)C(C)Sc1nnc(CN2CCCC2)n1Cc1ccccc1 (stereo unspecified)	21%	-5%	-1%	?	-3%	1%
CCOC(=O)C1C(c2ccccc2)NC(=S)NC1(C)O (stereo unspecified)	13%	2.8µM*	-13%	0%	-6%	-1%
